The results in this text go back to PubChem BioAssay (EPA / NIEHS).

For orientation: AC50 means the concentration at which the activity in the assay is half-maximal.

Assay [1] is described as follows: BSK_3C_VCAM1: BioMAP Diversity Plus: 3C Assay for Vascular cell adhesion molecule 1 (VCAM1) Biomarker Activity (AID 2282999; active = hit-call score of the fitted dose curve at least 0.9, where 1 is the maximum; inactive = score below 0.9). The note with it: BioMAP 3C HUVEC, VCAM1 ELISA, cytokine-stimulated; actives raise or lower the signal. An outline of the steps: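 Human umbilical vein endothelial cells were dosed with compound for 24 h, after which cell-surface VCAM-1 was quantified by ELISA. Bidirectional curve fitting used DMSO as negative control and activity baseline.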
On the technique in general: In an ELISA, binding on a coated surface is turned into a signal by an enzyme label.

The nature of assay [2]: BSK_4H_Eotaxin3: BioMAP Diversity Plus: 4H Assay for Eotaxin 3 Biomarker Activity (AID 2283000; active = hit-call score of the fitted dose curve at least 0.9, where 1 is the maximum; inactive = score below 0.9;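 note: CCL26 protein level quantified by ELISA in parallel with SRB cytotoxicity check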). The conditions noted are these: primary human endothelial cells (HUVEC); actives raise or lower the signal. An outline of the steps: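 HUVEC, 24 h post-dose, ELISA for Eotaxin-3/CCL26. Gain or loss of signal fitted bidirectionally vs DMSO baseline.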
Assay [3] deals with human Peroxisome Proliferator-activated Receptor delta (PPARd), PPARD (gene 5467) (UniProt Q03181). In words: ATG_PPARd_TRANS: Attagene TRANS-FACTORIAL HepG2 Assay for human Peroxisome Proliferator-activated Receptor delta (PPARd) (AID 2283002). An outline of the steps:
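Multiplexed trans-activation format: HepG2 liver cells expressing exogenous NR-Gal4 chimeras and GAL4-UAS reporters were exposed for 24 h. Reporter mRNA was detected by RT-PCR with capillary electrophoresis fluorescence; activity fitted as gain of signal relative to DMSO.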

Read-out in assay [4]: Intercellular Adhesion Molecule 1 (ICAM1), ICAM1 (gene 3383)
In words: BSK_3C_ICAM1: BioMAP Diversity Plus: 3C Assay for Intercellular Adhesion Molecule 1 (ICAM1) Biomarker Activity (AID 2283003; active = hit-call score of the fitted dose curve at least 0.9, where 1 is the maximum; inactive = score below 0.9). The note with it: primary human endothelial cells (HUVEC); actives raise or lower the signal. The procedure, abridged: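 ICAM-1 levels measured by ELISA after HUVEC cultures in the 3C system had been dosed for 24 h. Gain or loss of signal relative to DMSO was fitted in both directions.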

Assay [5] concerns the target human Retinoic Acid Receptor beta (RARb), RARB (gene 5915) (UniProt P10826). Kind of assay: ATG_RARb_TRANS: Attagene TRANS-FACTORIAL HepG2 Assay for human Retinoic Acid Receptor beta (AID 2283004). An outline of the steps:
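HepG2 cells transiently transfected with multiplexed GAL4-UAS reporter units expressing chimeric NR–Gal4 fusions; 24 h compound exposure. Reporter mRNA quantified by RT-PCR, 6-FAM labelling, HpaI digestion and capillary electrophoresis; gain-of-signal fitted against DMSO baseline.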

Assay [6] concerns the target Retinoic acid receptor alpha (Homo sapiens) (UniProt P10276). Kind of assay: ATG_RARa_TRANS: Attagene TRANS-FACTORIAL HepG2 Assay for human Retinoic Acid Receptor alpha (RARa) (AID 2283005). The procedure, abridged: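 HepG2 cells transiently transfected with multiple reporter units expressing chimeric RARα-GAL4 fusion, with GAL4-UAS-driven reporters. After 24 h compound exposure, reporter mRNA induction quantified by RT-PCR and capillary electrophoresis with fluorescent labeling; gain-of-signal fitted relative to DMSO control.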

Assay [7] can be described thus: BSK_3C_Proliferation: Cell Proliferation Assessment in the BioMAP Diversity Plus: 3C Assay (AID 2283006; active = hit-call score of the fitted dose curve at least 0.9, where 1 is the maximum; inactive = score below 0.9;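 for AC50: potency may reflect either rise or fall in cell number versus DMSO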). The note with it: primary human endothelial cells (HUVEC). An outline of the steps:
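Read-out is total protein by SRB absorbance at 560 nm, taken as a proxy for relative cell number. Primary human umbilical vein endothelium cultured below confluence was dosed for 48 h, TCA-fixed and SRB-stained; curves were fitted bidirectionally versus DMSO.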

For assay [8], the target named is Peroxisome proliferator-activated receptor gamma (Homo sapiens) (UniProt P37231). Kind of assay: ATG_PPARg_TRANS: Attagene TRANS-FACTORIAL HepG2 Assay for human Peroxisome Proliferator-activated Receptor-gamma (PPARg) (AID 2283007). The procedure, abridged:
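A TRANS-format multiplexed reporter assay measures activity of an exogenous chimeric NR-Gal4 protein in HepG2 cells. After 24 h of chemical exposure, reporter transcripts are amplified, fluorescently labelled and sized by capillary electrophoresis, with gain of signal scored against DMSO.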

Assay [9] concerns the target Nuclear receptor subfamily 1 group I member 2 (Homo sapiens) (UniProt O75469). Kind of assay: ATG_PXR_TRANS: Attagene TRANS-FACTORIAL HepG2 Assay for human Pregnane X Receptor (PXR) (AID 2283008). The procedure, abridged: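 HepG2 cells transiently transfected with multiple reporter units, here a PXR-GAL4 chimera driving a GAL4-UAS reporter; 24 h compound exposure. Reporter mRNA measured by RT-PCR, FAM labelling and capillary electrophoresis; gain of signal fitted against DMSO baseline.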

The target in assay [10] is human Retinoic Acid Receptor gamma (RARg), RARG (gene 5916) (UniProt P13631). Kind of assay: ATG_RARg_TRANS: Attagene TRANS-FACTORIAL HepG2 Assay for human Retinoic Acid Receptor gamma (RARg) (AID 2283009). The procedure, abridged:
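Transient transfection of HepG2 with multi-reporter constructs, then 24 h chemical treatment. Total RNA isolated, reverse-transcribed, PCR-amplified, fluorescently labelled and resolved by capillary electrophoresis; activity scored as mRNA induction versus DMSO.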

Assay [11] concerns the target human RAR-related Orphan Receptor beta (RORb), RORB (gene 6096) (UniProt Q92753). In words: ATG_RORb_TRANS: Attagene TRANS-FACTORIAL HepG2 Assay for human RAR-related Orphan Receptor beta (RORb) (AID 2283010). The procedure, abridged: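 Readout is reporter-gene mRNA induction, detected as fluorescence after RT-PCR and capillary electrophoresis, fitted for gain of signal against DMSO controls. Transiently transfected HepG2 liver cells carrying GAL4-UAS reporter constructs were treated for 24 hours.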

Assay [12] has as its target human RAR-related Orphan Receptor gamma (RORg), RORC (gene 6097) (UniProt P51449). In words: ATG_RORg_TRANS: Attagene TRANS-FACTORIAL HepG2 Assay for human RAR-related Orphan Receptor gamma (RORg) (AID 2283011). An outline of the steps: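 Readout: reporter transcript induction (RT-PCR, fluorescent primer extension, capillary electrophoresis) after 24 h compound exposure of transiently transfected HepG2 cells carrying a RORg-Gal4 chimera and GAL4-UAS reporters; DMSO served as baseline, with increasing signal fitted.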

Assay [13] addresses Retinoic acid receptor RXR-alpha (Homo sapiens) (UniProt P19793). In words: ATG_RXRa_TRANS: Attagene TRANS-FACTORIAL HepG2 Assay for human Retinoid X Receptor alpha (RXRa) (AID 2283012). The procedure, abridged:
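Transient transfection of human HepG2 with multiple GAL4-UAS reporter constructs; 24 h compound exposure; total RNA isolated, reverse-transcribed, PCR-amplified, 6-FAM labelled, HpaI-cut, resolved by capillary electrophoresis. Positive-direction fit versus DMSO.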

Assay [14] addresses human Retinoid X Receptor beta (RXRb), RXRB (gene 6257) (UniProt P28702). Kind of assay: ATG_RXRb_TRANS: Attagene TRANS-FACTORIAL HepG2 Assay for human Retinoid X Receptor beta (RXRb) (AID 2283013). The procedure, abridged: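 Transfect HepG2 with GAL4-UAS multi-reporter constructs (chimeric NR-Gal4, TRANS format); dose compound 24 h; isolate RNA, RT-PCR, FAM primer extension, HpaI digest; quantify by capillary electrophoresis; positive direction vs DMSO.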

Assay [15] deals with human Thyroid Receptor alpha (THRa1), THRA (gene 7067) (UniProt P10827). In words: ATG_THRa1_TRANS: Attagene TRANS-FACTORIAL HepG2 Assay for human Thyroid Receptor alpha (THRa1) (AID 2283014). An outline of the steps: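 HepG2 cells transiently transfected with multiplexed GAL4-UAS reporter units for exogenous chimeric THRa1-Gal4; reporter mRNA measured 24 h after dosing by RT-PCR, 6-FAM labelling, HpaI digestion and capillary electrophoresis. Gain-of-signal fitted versus DMSO baseline.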
Chain of human Thyroid Receptor alpha (THRa1), THRA (gene 7067) (P10827 whole entry, looked up, the tested form may be a part): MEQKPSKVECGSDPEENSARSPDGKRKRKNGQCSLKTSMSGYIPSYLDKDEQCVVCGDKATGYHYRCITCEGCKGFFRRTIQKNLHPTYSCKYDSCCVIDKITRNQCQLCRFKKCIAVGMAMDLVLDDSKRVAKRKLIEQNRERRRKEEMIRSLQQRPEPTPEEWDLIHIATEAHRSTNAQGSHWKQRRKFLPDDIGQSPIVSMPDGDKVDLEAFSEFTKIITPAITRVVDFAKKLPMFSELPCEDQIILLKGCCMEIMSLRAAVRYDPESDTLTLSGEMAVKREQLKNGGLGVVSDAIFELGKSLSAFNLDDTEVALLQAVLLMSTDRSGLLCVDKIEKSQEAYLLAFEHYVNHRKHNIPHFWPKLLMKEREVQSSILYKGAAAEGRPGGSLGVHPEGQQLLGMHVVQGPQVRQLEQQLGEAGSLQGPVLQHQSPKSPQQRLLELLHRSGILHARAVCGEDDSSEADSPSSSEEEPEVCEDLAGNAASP

Read-out in assay [16]: E-selectin (Homo sapiens) (UniProt P16581)
Kind of assay: BSK_3C_Eselectin: BioMAP Diversity Plus: 3C Assay for Eselectin Biomarker Activity (AID 2283015; active = hit-call score of the fitted dose curve at least 0.9, where 1 is the maximum; inactive = score below 0.9;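 for outcome: cell surface E-selectin protein quantified by ELISA 24 h after dosing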). The note with it: primary human endothelial cells (HUVEC); actives raise or lower the signal. The procedure, abridged: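 Primary human umbilical vein endothelial cells (3C system) were dosed with chemical and cell-surface E-selectin measured by ELISA 24 h later. Bidirectional curve fitting used DMSO as negative control and baseline.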

Read-out in assay [17]: Monocyte Chemoattractant Protein-1 (MCP1), CCL2 (gene 6347)
Kind of assay: BSK_3C_MCP1: BioMAP Diversity Plus: 3C Assay for Monocyte Chemoattractant Protein-1 (MCP1) Biomarker Activity (AID 2283017; active = hit-call score of the fitted dose curve at least 0.9, where 1 is the maximum; inactive = score below 0.9). The conditions noted are these: primary human endothelial cells (HUVEC); actives raise or lower the signal. The procedure, abridged:
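Primary human umbilical vein endothelial cells (3C system) were exposed to test chemical for 24 h, after which MCP-1 was quantified by ELISA. Activity was fitted bidirectionally against DMSO as negative control and baseline.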

Read-out in assay [18]: Monocyte Chemoattractant Protein-1 (MCP1), CCL2 (gene 6347)
Kind of assay: BSK_4H_MCP1: BioMAP Diversity Plus: 4H Assay for Monocyte Chemoattractant Protein-1 (MCP1) Biomarker Activity (AID 2283018; active = hit-call score of the fitted dose curve at least 0.9, where 1 is the maximum; inactive = score below 0.9). The note with it: primary human endothelial cells (HUVEC); actives raise or lower the signal. The procedure, abridged:
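ELISA read-out of MCP-1 from human vascular endothelial primary cells taken at 24 hours after compound exposure. Activity was fitted in both directions relative to DMSO, which served as negative control.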

Results filed as inconclusive are left out. Activity calls are given as the source filed them. Rule for the calls, unless noted: active = hit-call score of the fitted dose curve at least 0.9, where 1 is the maximum; inconclusive = response in the unintended direction; inactive = score below 0.9.

Chain of human RAR-related Orphan Receptor gamma (RORg), RORC (gene 6097) (P51449 whole entry, looked up, the tested form may be a part): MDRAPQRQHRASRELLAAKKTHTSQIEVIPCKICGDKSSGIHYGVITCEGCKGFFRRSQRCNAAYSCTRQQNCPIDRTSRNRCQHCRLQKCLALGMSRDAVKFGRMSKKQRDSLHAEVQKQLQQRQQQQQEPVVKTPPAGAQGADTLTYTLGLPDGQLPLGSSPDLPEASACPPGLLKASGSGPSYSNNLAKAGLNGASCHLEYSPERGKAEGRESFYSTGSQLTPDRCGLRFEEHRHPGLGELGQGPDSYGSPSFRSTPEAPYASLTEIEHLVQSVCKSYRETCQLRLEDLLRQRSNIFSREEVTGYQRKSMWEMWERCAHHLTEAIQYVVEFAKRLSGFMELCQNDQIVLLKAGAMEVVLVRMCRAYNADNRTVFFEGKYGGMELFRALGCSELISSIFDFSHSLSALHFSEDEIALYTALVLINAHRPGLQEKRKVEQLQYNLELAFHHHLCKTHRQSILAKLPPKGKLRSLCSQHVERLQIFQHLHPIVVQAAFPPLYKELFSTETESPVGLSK
Chain of human Retinoic Acid Receptor beta (RARb), RARB (gene 5915) (P10826 whole entry, looked up, the tested form may be a part): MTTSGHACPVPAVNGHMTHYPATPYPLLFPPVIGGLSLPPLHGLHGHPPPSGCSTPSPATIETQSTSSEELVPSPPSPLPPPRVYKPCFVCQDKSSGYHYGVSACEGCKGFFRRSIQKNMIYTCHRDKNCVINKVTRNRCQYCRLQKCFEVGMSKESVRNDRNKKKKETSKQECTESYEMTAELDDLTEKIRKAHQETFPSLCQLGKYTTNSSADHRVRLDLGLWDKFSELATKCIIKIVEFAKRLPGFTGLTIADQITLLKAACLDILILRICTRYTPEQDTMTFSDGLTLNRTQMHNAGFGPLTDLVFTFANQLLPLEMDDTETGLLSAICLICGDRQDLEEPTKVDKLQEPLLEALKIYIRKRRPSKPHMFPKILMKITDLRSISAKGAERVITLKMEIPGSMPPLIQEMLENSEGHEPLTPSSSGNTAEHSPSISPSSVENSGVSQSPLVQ
Chain of human Retinoid X Receptor beta (RXRb), RXRB (gene 6257) (P28702 whole entry, looked up, the tested form may be a part): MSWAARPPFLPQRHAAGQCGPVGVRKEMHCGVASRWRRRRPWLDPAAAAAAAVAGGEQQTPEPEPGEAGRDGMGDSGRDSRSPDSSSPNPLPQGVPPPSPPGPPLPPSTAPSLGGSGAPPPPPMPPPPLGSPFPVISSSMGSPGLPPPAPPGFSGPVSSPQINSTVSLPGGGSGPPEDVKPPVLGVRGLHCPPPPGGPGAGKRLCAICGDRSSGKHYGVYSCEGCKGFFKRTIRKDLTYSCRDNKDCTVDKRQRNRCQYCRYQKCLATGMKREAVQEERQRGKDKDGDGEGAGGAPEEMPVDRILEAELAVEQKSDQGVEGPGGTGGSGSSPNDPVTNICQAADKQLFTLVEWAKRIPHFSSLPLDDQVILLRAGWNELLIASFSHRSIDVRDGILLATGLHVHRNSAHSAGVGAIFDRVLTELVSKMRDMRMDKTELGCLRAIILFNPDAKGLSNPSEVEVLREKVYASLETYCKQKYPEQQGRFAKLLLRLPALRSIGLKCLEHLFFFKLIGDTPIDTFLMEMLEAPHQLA
Chain of E-selectin (Homo sapiens) (P16581 whole entry, looked up): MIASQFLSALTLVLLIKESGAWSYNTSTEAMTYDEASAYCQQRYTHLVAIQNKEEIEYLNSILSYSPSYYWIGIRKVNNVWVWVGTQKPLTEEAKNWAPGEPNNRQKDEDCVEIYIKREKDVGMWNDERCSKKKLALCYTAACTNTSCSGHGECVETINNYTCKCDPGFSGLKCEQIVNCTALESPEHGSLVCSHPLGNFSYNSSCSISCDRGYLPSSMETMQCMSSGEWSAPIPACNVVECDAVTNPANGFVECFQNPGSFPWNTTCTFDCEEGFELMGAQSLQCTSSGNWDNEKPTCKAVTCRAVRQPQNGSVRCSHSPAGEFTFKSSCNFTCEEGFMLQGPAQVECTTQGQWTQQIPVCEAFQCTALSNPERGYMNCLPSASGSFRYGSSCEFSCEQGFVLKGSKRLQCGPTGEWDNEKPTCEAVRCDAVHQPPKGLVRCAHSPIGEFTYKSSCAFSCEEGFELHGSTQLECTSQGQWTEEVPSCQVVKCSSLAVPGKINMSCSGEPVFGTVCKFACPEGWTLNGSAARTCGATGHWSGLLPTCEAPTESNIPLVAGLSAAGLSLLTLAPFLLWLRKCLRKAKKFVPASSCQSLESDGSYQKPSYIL
Chain of Retinoic acid receptor RXR-alpha (Homo sapiens) (P19793 whole entry, looked up, the tested form may be a part): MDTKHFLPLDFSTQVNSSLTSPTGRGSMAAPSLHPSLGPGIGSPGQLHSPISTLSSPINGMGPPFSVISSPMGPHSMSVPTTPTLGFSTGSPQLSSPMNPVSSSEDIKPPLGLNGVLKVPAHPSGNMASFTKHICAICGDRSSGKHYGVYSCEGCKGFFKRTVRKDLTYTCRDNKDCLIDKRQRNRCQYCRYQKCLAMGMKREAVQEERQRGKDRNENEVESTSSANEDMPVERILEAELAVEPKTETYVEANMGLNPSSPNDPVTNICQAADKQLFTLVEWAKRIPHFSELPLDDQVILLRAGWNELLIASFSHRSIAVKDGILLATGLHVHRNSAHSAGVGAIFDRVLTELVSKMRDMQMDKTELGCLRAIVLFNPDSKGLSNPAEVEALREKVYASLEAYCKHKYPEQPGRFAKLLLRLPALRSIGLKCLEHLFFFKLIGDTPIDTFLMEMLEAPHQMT
Chain of Nuclear receptor subfamily 1 group I member 2 (Homo sapiens) (O75469 whole entry, looked up, the tested form may be a part): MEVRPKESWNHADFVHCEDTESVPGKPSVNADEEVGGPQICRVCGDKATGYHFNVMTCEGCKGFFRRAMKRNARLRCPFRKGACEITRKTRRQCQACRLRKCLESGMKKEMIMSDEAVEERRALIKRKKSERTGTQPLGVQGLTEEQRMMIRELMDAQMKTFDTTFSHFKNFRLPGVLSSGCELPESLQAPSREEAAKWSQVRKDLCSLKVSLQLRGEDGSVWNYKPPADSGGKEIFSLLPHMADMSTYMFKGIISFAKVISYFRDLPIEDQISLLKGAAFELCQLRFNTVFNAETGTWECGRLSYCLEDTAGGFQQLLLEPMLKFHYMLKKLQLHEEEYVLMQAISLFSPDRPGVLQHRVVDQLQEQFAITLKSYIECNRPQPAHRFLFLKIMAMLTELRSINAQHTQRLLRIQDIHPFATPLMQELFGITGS
Chain of Retinoic acid receptor alpha (Homo sapiens) (P10276 whole entry, looked up, the tested form may be a part): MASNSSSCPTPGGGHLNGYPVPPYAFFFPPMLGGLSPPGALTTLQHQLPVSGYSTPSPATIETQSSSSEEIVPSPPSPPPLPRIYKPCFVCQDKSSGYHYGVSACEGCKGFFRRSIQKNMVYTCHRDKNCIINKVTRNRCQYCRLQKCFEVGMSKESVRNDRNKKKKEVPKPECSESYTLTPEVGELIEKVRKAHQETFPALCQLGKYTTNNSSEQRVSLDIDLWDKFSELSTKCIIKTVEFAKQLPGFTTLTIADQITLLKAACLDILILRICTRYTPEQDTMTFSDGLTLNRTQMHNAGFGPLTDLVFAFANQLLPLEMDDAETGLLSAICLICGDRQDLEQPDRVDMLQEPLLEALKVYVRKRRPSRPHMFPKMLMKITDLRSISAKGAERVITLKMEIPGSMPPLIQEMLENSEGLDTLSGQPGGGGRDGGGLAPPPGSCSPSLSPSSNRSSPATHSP
Chain of human Peroxisome Proliferator-activated Receptor delta (PPARd), PPARD (gene 5467) (Q03181 whole entry, looked up, the tested form may be a part): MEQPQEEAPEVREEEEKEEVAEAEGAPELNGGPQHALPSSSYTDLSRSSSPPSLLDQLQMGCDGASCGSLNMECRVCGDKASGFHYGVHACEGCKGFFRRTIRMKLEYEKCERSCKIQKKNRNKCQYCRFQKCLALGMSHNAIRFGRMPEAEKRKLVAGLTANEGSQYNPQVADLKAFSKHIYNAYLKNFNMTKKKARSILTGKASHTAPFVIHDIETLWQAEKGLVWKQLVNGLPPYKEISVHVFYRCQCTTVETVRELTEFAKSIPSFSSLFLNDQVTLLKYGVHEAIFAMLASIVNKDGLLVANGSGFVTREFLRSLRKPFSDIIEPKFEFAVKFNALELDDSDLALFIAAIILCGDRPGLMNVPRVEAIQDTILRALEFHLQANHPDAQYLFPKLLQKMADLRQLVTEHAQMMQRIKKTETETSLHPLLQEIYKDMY
Chain of human Retinoic Acid Receptor gamma (RARg), RARG (gene 5916) (P13631 whole entry, looked up): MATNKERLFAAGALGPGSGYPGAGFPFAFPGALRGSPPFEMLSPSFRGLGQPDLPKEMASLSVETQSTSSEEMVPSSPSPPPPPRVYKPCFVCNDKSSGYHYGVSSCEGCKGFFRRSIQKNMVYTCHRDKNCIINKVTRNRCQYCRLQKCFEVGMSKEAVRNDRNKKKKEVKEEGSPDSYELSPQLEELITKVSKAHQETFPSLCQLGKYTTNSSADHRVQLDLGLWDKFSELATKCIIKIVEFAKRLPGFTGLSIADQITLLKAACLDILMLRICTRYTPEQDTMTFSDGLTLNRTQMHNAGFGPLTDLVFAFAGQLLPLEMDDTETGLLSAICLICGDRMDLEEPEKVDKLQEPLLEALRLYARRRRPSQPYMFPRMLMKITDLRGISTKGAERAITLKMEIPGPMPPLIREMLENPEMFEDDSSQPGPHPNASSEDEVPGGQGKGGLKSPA

Turning to `Cc1nn(C)c(Oc2ccccc2)c1C=NOCc1ccc(C(=O)OC(C)(C)C)cc1`, the AC50 in assay [1] is 32.5 µM (active); in [7], 7.65 µM (active); in assay [8] it was 1.88 µM (active); in assay [15] it was 109 nM (active); in assay [16] it was 20 µM (active); in assay [17], 14.4 µM (active). The AC50 in assay [18] is 6.16 µM (active). Further, the result in [2], in assay [3], in assay [4], in assay [5], in assay [6] and in [9] was inactive. For the same compound, the call in [10], in assay [11], in [12], in assay [13] and in assay [14] was inactive.

For the compound `CC(C)(C)[C@@H](O)[C@@H](Cc1ccc(Cl)cc1)n1cncn1`, the outcome in assay [1], in [2], in [3], in assay [4], in assay [5] and in [6] was inactive. Also, the result in assay [7], in assay [8], in assay [9], in [10], in assay [12] and in assay [14] was inactive. The call in assay [15], in assay [16], in assay [17] and in [18] was inactive.

With `CCN(Cc1c(F)cccc1Cl)c1c([N+](=O)[O-])cc(C(F)(F)F)cc1[N+](=O)[O-]`, the outcome in assay [1], in [2], in assay [3], in assay [4], in assay [5] and in assay [6] was inactive. Besides, the compound was classed as inactive in [8], in assay [10], in assay [12], in assay [13], in assay [14] and in assay [16]. Also, the result in [17] was inactive. Besides, the AC50 in assay [7] was 12.9 µM (active); in [9] it was 3.41 µM (active); in assay [18], 11.3 µM (active).

For the compound `C[C@]12CC[C@@H]3c4ccc(O)cc4C[C@@H](CCCCCCCCCS(=O)CCCC(F)(F)C(F)(F)F)[C@H]3[C@@H]1CC[C@@H]2O` (stereo partly specified), the result in assay [1], in assay [2], in [3], in assay [4], in [5] and in assay [8] was inactive. For the same compound, the call in assay [11], in assay [12], in [13], in assay [14], in [15] and in [16] was inactive. Moreover, the result in assay [17] and in [18] was inactive. The results for the AC50 in assay [7] and in assay [9] were 2.05 µM (active) and 494 nM (active) [middle of 4 runs], respectively.
